Compounds with a hit are over-represented: about 6.2% of the library has one in this group of screens.
AHR act – AHR activators, primary screen, cell-based, luminescence, luciferase reporter, human; AHR-responsive luciferase reporter cells; activation, % at 5 µM; 320,000 compounds, 2.5% hits; Aryl hydrocarbon receptor (Homo sapiens), P35869; in the data active = activation above about 47%;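 also: 0% = vehicle wells and 100% = reference agonist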
AI-2 QS mod – Vibrio harveyi AI-2 quorum sensing modulators, primary screen, JMH597 strain, luminescence/OD600 ratio. Vibrio harveyi JMH597 AI-2 luminescence/OD600 ratio, 9 h; hits give low values; strain lacks LuxN and CqsS sensors; 0 = neutral-control median. activity change, % at 7.5 µM. 300,000 compounds, 0.4% hits. AID 2094, 2009; in the data active = activity change below about -75%, passing the limit was not always enough;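 also: luminescence divided by OD600 gain over 9 h not by final OD600 alone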
GRIN3A LBD mod – binders of NR3A ligand-binding domain, primary screen, biophysical, differential scanning fluorimetry, uHTS; Glutamate receptor ionotropic, NMDA 3A (GRIN3A) ligand-binding domain; NR3A LBD differential scanning fluorimetry, Tm shift; 0% = protein alone, 100% = glycine-bound protein; Tm shift relative to glycine control, % at 25 µM; 340,000 compounds, 2.5% hits; AID 1259313, 2017;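 active = melting temperature shift of at least 10% of the positive control shift, at one fixed dose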
NTR1 agonist – agonists of human NTR1, primary screen, imaging, U2OS cells, beta-arrestin-GFP, high content; Neurotensin receptor type 1 (Homo sapiens), P30989; activation, % at 20 µM; 330,000 compounds, 0.17% hits; AID 493036, 2011; NTR1-U2OS beta-arrestin-GFP spot imaging, agonist mode;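 active = activation at or above 40% of the spot to cytoplasm intensity ratio, with at least 20 cells analyzed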;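 also: 0% = DMSO without peptide and 100% = 100 nM NTR1 peptide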
SUMO Mot1 rescue – yeast Mot1-301 growth rescue at high temperature, primary screen, SUMOylation pathway inhibitor project, S. cerevisiae, ATP luminescence, 38.5C | S. cerevisiae Mot1-301 growth rescue; percent above DMSO median, 100 means doubled | growth rescue, % at 18.8 µM | 320,000 compounds, 1% hits | AID 2716, 2010;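 active = every valid replicate shows activation above 250% relative to neutral control wells; inactive = the rest, any valid replicate at or below 250%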;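 also: OY570 slx delta 5 strain wells were the positive control but not used for scaling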
Cardio protect – cardioprotection against H2O2-induced cell death, primary screen, uHTS, H9c2 cells, ATPLite luminescence | H9c2 cardiomyocytes, H2O2 injury protection, 2 h | protection from H2O2 cell death, % at 20 µM | 360,000 compounds, 0.63% hits | AID 588492, 2011;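 active = compounds giving at least 50% protection of heart cells from peroxide-induced death in the single-dose screen, raw or plate-pattern-corrected value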;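 also: 0% = DMSO wells with peroxide and 100% = DMSO wells without peroxide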
AHR act cf – AHR activators, confirmation, cell-based, luminescence, luciferase reporter, human. shares compounds with AHR act. human cells, AHR-responsive luciferase reporter. activation, % at 9 µM. 2,300 compounds, 87% hits; in the data active = activation above about 49%;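 also: HepG2 hepatoma cells carrying a DRE-driven firefly luciferase reporter; 0% = vehicle wells and 100% = reference agonist wells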
PXR counter – human PXR activators, counter-screen for AHR activator project, cell-based, luciferase luminescence. shares compounds with AHR act. cell-based PXR reporter. activation, % at 11.6 µM. 2,300 compounds, 88% hits; in the data active = activation above about 11%;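 also: human hepatoma DPX-2 cells expressing full-length human PXR; 0% = DMSO and 100% = reference agonist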
* marks the source's active call; other numbers are inactive results; i = inactive; ? = inconclusive; / = no result shown.

SMILES	AHR act	AI-2 QS mod	GRIN3A LBD mod	NTR1 agonist	SUMO Mot1 rescue	Cardio protect	AHR act cf	PXR counter
S=c1[nH]nc(-c2cc(-c3ccccc3)n[nH]2)n1/N=C/c1cccs1	132.4*	39.8	-1.3	2.1	11.8	-9.3	128.3*	38.9*
Cc1ccc(S(=O)(=O)N2CCOCC2)cc1C(=O)N1CCC(Cc2ccccc2)CC1	-0.3	11.0	-1.4	2.7	-4.9	-2.8	/	/
Cc1onc(-c2ccccc2)c1C(=O)N(CC(C)C)c1c(N)n(CC(C)C)c(=O)[nH]c1=O	0.7	/	-0.3	1.6	-14.3	-3.4	/	/
O=C(CCN1C(=O)S/C(=C\c2ccccc2)C1=O)Nc1ccc(O)cc1C(=O)O	-0.4	24.9	-2.6	-0.8	-10.3	-6.2	/	/
Clc1ccc(CSc2ccc(-c3ccco3)nn2)cc1	-2.9	-35.3	1.4	-0.3	-28.1	-4.9	/	/
O=C(CSc1ncc(-c2ccccc2)[nH]1)Nc1cccc(O)c1	6.5	11.6	6.3	-0.8	25.5	2.4	/	/
CSc1nsc(SCC(=O)Nc2nc3ccccc3s2)n1	79.7*	8.0	4.1	-1.4	31.4	-9.0	52.5*	13.0*
O=C1NC(=O)C(Cc2ccc(O)cc2)N1 (stereo not given)	/	/	-2.4	/	/	2.4	/	/
O=C(NC(=S)Nc1ccc2cn[nH]c2c1)c1ccccc1	83.7*	12.3	-1.5	0.1	0.3	-0.5	80.8*	75.3*
Cn1ccc2cc3c(cc21)CCN3C(=O)Nc1cccnc1	117.6*	/	-6.9	-1.1	-0.5	8.4	83.0*	30.6*
COc1ccc(Nc2nccc(-c3ccc(C#N)cc3)n2)cc1	80.3*	-9.7	-1.0	0.1	-9.3	-2.1	54.2*	16.0*
O=[N+]([O-])c1cccn2cc(-c3ccc(Br)cc3)nc12	106.5*	8.8	3.5	0.7	48.4	-14.9	214.3*	17.3*
COc1cc(-c2nc(-c3ccccc3)c(-c3ccc(F)cc3)[nH]2)cc2c1OCO2	116.5*	23.9	9.0	22.0	-3.9	-13.6	84.1*	65.6*
CCCN1C(=O)c2cc(C(=O)Nc3ccccc3OC)ccc2C1Nc1ccccc1OC (stereo not given)	94.3*	20.7	-0.9	5.0	2.3	13.0	65.4*	72.2*
CC(=O)c1cccc(NC(=O)CN2C(=O)C(=O)N(Cc3ccco3)C2=O)c1	1.9	/	-1.3	0.6	5.4	2.0	/	/
COc1cc(OC)cc(-c2c(-c3cccs3)c3cc(-c4ccc(N(C)C)nc4)ccc3n2C)c1	7.3	/	1.3	3.0	1.1	-10.2	/	/
Cc1nc(NC(=O)c2ccc(F)cc2)sc1C(=O)Nc1ccc2c(c1)CCC2	16.2	4.1	5.2	2.3	-12.7	-11.6	/	/
Cc1cccc(C)c1OCCN1CCCC1	95.2*	23.2	0.2	0.5	0.8	1.2	2.9	10.9*
CC(=O)Nc1nc(-c2ccccc2)nc(C)c1C(C)=O	80.4*	4.1	0.5	1.7	46.3	7.4	105.2*	23.6*
O=C(N/N=C/C1CC2CCC1C2)c1c[nH]c2ccccc12 (stereo not given)	86.8*	14.1	-16.1	-1.5	7.7	-1.7	18.9	5.1
O/N=C/c1cc(Cl)ccc1OCc1ccccc1Cl	106.4*	12.4	-20.2	-5.6	-27.8	-8.5	102.9*	14.9*
COC(=O)/C(=C/c1ccc2c(c1)c1ccccc1n2C)NC(=O)c1ccccc1	82.1*	2.0	0.7	11.5	-15.7	37.4	104.4*	96.7*
Oc1c(Cl)cc(Cl)c2cccnc12	/	?	-0.4	/	/	-2.7	/	/
O=C(COC(=O)Cn1cnc2ccccc21)Nc1cc2c(cc1Cl)C(=O)c1ccccc1C2=O	83.6*	13.9	-4.9	14.5	17.9	-5.6	145.5*	27.0*
Cc1[nH]c2ccccc2c1C(=O)/C=C/c1ccccc1	165.7*	12.6	-2.1	-0.9	101.4	9.6	140.1*	200.0*
SMILES	AHR act	AI-2 QS mod	GRIN3A LBD mod	NTR1 agonist	SUMO Mot1 rescue	Cardio protect	AHR act cf	PXR counter
COc1cc(C)nc(Nc2nc(C)c(C(C)=O)s2)n1	108.4*	5.9	-0.7	-0.5	10.7	1.6	37.8	11.1*
Cc1ccc2c(C)c(C(=O)N3CCN(c4cnccn4)CC3)oc2c1C	92.3*	8.6	0.5	6.4	-7.2	2.4	114.1*	25.3*
CN(C)S(=O)(=O)c1cccc(NC(=S)NC(=O)c2ccco2)c1	/	/	2.2	-0.2	/	0.8	/	/
C/C(N)=C(/C#N)C(=O)CSc1nnc(Nc2ccccc2C)s1	5.2	3.5	-0.6	-0.1	1.3	28.1	/	/
CCOc1ccccc1NC(=O)c1ccoc1C	80.9*	11.4	2.1	-2.0	-2.7	-3.1	88.8*	12.9*
N#Cc1ccccc1NC(=O)COc1ccccc1C(=O)Nc1ccccc1	93.3*	/	-5.4	-0.2	4.5	-5.5	95.0*	41.1*
CCOC(=O)c1c(/N=C/c2ccc(OC)cc2O)sc2c1CCN(C)C2	0.3	20.2	0.4	-0.4	-7.7	4.3	/	/
O=S(=O)(NCCCNS(=O)(=O)c1c(F)cccc1F)c1ccc2c(c1)OCCO2	1.3	/	-0.8	6.0	9.3	-0.2	/	/
O=c1c2ccccc2[nH]c(=S)n1CCC1=CCCCC1	112.9*	18.9	-25.6	2.7	-15.0	7.8	124.8*	24.4*
Clc1ccc(C2=Nc3cc(Cl)ccc3OC2)cc1	104.3*	15.7	0.2	0.5	-15.8	-9.3	129.0*	6.0
Cc1ccc(Nc2n[nH]c(C)c2[N+](=O)[O-])c(C)c1	132.1*	15.1	-1.8	0.9	i	-6.3	126.8*	15.0*
COc1ccc(NC(=O)c2ccc(C)cc2)c(OC)c1	119.8*	16.6	-3.9	3.3	186.9	-10.7	96.1*	/
CSc1ncc(C(=O)Nc2ccccc2F)c(-c2ccccc2)n1	10.2	10.7	0.0	0.8	-5.6	2.2	/	/
Cc1cccc(Nc2nc(-c3cccs3)cs2)n1	87.2*	6.2	-5.6	22.6	-11.9	-23.5	160.5*	20.8*
CC1(C)CC(=O)C=C(c2ccc(-c3ccccc3)cc2)C1	-0.3	/	-1.0	3.0	-11.1	-7.9	/	/
O=c1c(N2CCOCC2)coc2ccccc12	0.8	6.8	-1.2	-0.7	3.1	-2.0	/	/

From PubChem
